From PubChem
In the library only some 3.5% were active in any assay of this set; here they are far more common.
MITF inh = human MITF inhibition, primary screen. AlphaScreen MITF homodimerization, bead proximity signal. inhibition, % at 2.6 µM. actives 0.91% (n = 650,000). AID 1259374; in the data active = inhibition above about 50%;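 note: 0% = vehicle wells with protein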
GPR151 activ = activators of human GPR151 | activation, % at 11.2 µM | AID 1508602 | PathHunter beta-arrestin GPR151 cells, luminescence | Q8TDV0 | actives 1% (n = 650,000); in the data active = activation above about 4.9%;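 note: 0% = median of compound wells and 100% = cells with positive control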
FBW7 act = activators of human E3 ligase FBW7 | Q969H0 | AlphaScreen FBW7–phospho-cyclin E peptide binding, activator screen | normalized activity (activation), % at 26.1 µM | actives 0.13% (n = 650,000) | AID 1259310; in the data active = normalized activity above about 1.9%;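 note: purified mutant Fbw7 with reduced substrate affinity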
Target sequence (Q969H0 whole entry, looked up): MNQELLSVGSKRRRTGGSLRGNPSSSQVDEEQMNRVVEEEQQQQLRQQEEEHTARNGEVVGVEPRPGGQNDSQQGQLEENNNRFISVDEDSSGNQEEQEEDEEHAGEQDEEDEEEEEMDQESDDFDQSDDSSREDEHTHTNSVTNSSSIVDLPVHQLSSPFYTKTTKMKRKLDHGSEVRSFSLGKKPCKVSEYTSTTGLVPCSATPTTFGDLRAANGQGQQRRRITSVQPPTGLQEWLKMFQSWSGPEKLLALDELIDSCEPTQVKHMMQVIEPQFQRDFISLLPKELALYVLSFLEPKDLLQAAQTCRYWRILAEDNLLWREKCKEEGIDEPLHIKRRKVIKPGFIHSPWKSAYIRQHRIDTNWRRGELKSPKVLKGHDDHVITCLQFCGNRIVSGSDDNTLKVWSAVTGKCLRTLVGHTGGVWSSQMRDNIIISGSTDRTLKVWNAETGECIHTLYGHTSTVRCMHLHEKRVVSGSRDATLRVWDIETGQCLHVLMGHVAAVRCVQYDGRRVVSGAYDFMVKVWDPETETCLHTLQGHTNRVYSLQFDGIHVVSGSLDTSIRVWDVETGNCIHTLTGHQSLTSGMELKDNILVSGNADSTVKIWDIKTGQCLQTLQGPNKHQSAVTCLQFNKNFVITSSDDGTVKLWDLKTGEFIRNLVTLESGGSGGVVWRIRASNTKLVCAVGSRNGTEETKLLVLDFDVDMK
TEAD-YAP inh = TEAD-YAP interaction inhibition. HEK-TIYL cells, TEAD-Gal4/YAP UAS-luciferase luminescence. inhibition, % at 9.12 µM. actives 1.4% (n = 640,000). AID 1259422; in the data active = inhibition above about 32%;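 note: 0% = median of test compound wells and 100% = reference inhibitor wells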
MITF inh conf = confirmation of human MITF inhibitors; shares compounds with MITF inh; AlphaScreen MITF homodimerization, biotin/His-MITF beads; inhibition, % at 2.6 µM; actives 16% (n = 4,700); AID 1259372;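 active = inhibition above a cutoff derived from the DMSO control wells, cut at about 28% in these data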;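 note: 0% = MITF dimer wells with DMSO only; inhibitors lower the bead chemiluminescence by keeping MITF from dimerizing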
AlphaScreen DR = counter-screen: compounds optically interfering with AlphaScreen; IC50, µM; actives 6% (n = 480); AID 1259373; shares compounds with MITF inh; AlphaScreen optical interference counterscreen, cell-free; call rule not given here
AlphaScreen intf2 = counter-screen: compounds optically interfering with AlphaScreen; inhibition, % at 2.6 µM; LysRS AlphaScreen counterscreen, signal interference, triplicate; shares compounds with MITF inh; actives 7.6% (n = 4,700);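 active = inhibition above a cutoff derived from the DMSO control wells, cut at about 30% in these data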
* hit, by the source's call; x = no result shown.

SMILES	MITF inh	GPR151 activ	FBW7 act	TEAD-YAP inh	MITF inh conf	AlphaScreen intf2	others
O=C1OC(c2cccc(Br)c2)=N/C1=C\c1cccc(I)c1	12.7	1.6	0.2	-1.0	x	x
COc1cccc(CN2CCN(Cc3ccccc3C)CC2)c1OC	77.3*	-0.7	-0.5	-3.0	5.0	11.8
COC(=O)c1ccc(OCCOCCN2CC(C)OC(C)C2)cc1 (configuration not stated)	51.5*	-0.2	0.0	9.6	-6.9	-8.0
CCOc1ccccc1OCCN1CCN(c2ccccc2OC)CC1	89.0*	-1.5	1.2	10.4	3.9	25.3
COc1cc(CN2CCN(Cc3cccc(Cl)c3)CC2)cc(OC)c1	73.5*	1.4	-0.1	-1.3	6.7	3.8
O=C(c1ccc(-c2ccccc2)cc1)N1CCN(Cc2cccnc2)CC1	68.0*	0.8	0.2	-10.0	19.4	14.8
O=C(c1cccnc1)N1CCN(Cc2ccco2)CC1	52.7*	0.6	0.0	1.9	-16.2	4.8
CC(=O)c1ccc(OCC(O)CN(C)CCC#N)cc1 (configuration not stated)	66.2*	0.9	0.0	-2.9	4.1	4.4
Oc1ccc(Cn2ccnc2)c2cccnc12	108.6*	-0.9	-0.4	14.3	112.2*	99.8*
COc1cc(N2CCOCC2)ccc1Nc1ncc(Cl)c(Nc2ccccc2C(=O)NC2CC2)n1	2.0	0.0	-0.1	11.9	x	x
CCC(C)NCCOCCOc1ccc(OC)cc1 (configuration not stated)	84.3*	-1.7	0.5	1.1	-15.6	6.3
CCOc1ccc2nc(NCCCO)[nH]c2c1	0.5	0.1	-0.1	-8.7	x	x
COc1ccc(CN2CCN(C(=O)c3cccnc3)CC2)cc1Br	59.5*	-0.3	-0.1	9.2	-6.2	-8.7
COc1ccc(NS(=O)(=O)c2ccc3c(c2)OCCO3)c(OC)c1	84.7*	0.5	0.0	9.0	-1.8	-1.7
Cc1cc(NCCN2CCOCC2)nc(Nc2ccc(N3CCOCC3)cc2)n1	2.3	0.2	0.0	9.4	x	x
CC(C)N1CCN(c2ccc(Oc3cc(Nc4ccccc4C(N)=O)c(C(F)(F)F)cn3)cc2)CC1	11.8	-1.4	0.9	14.4	x	x
O=C(CNS(=O)(=O)c1ccc2c(c1)OCCO2)N/N=C/c1ccco1	9.2	0.6	0.1	4.4	x	x
CCOc1ccc([C@@H]2C[C@H]3CN(Cc4ccccc4C)C(=O)[C@]34CCCN24)cc1CO	0.1	-1.3	0.0	-5.0	x	x
CCOc1ccccc1NC(=S)NNC(=O)c1ccccn1	113.8*	0.1	-1.6	15.5	116.8*	100.3*
C=CCn1c(N)cc(=O)nc1SCC(=O)OC1CC(C)CCC1C(C)C (configuration not stated)	5.9	-0.5	-0.1	-3.9	x	x
Ic1ccc(-c2csc(N3N=C(c4ccccc4)CC3c3ccccc3)n2)cc1 (configuration not stated)	-0.2	2.6	0.7	5.2	x	x
COCCn1c(=O)n(CC(N)=O)c2cccnc21	1.4	-0.2	0.3	-4.7	x	x
COc1cc(C(=O)OCC(=O)NC(C)C)c([N+](=O)[O-])cc1OC	9.3	-1.6	0.3	5.8	x	x
Cc1ccc(N(CC(=O)Nc2ccc(F)c(F)c2)S(=O)(=O)c2c(C)noc2C)cc1	10.9	-1.1	0.3	3.3	x	x
O=C(O)c1ccc(-c2cnc3ccc(NCc4ccc5c(c4)OCO5)nn23)cc1	-15.5	-0.8	0.3	-3.1	x	x
SMILES	MITF inh	GPR151 activ	FBW7 act	TEAD-YAP inh	MITF inh conf	AlphaScreen intf2	others
Cc1cccc(OCC(=O)Nc2cc3nn(-c4ccccc4)nc3cc2C)c1	1.8	-1.4	-0.1	0.2	x	x
O=C(CCC1CCCC1)N1CCN(Cc2cccc(F)c2)CC1	63.0*	0.3	0.0	5.2	-9.5	-7.9
CC(=O)OC1C2CC(C1Br)C(C(F)(F)F)(C(F)(F)F)N2 (configuration not stated)	55.2*	-0.2	-0.1	-3.7	-4.1	-2.0
O=C(Nc1ccc(NC(=O)c2ccccc2Cl)cc1)c1ccc(Cl)c([N+](=O)[O-])c1	-3.6	4.5	-0.2	3.9	x	x
COC(=O)C(N)CSC1CCCCO1 (configuration not stated)	55.6*	-0.6	0.1	0.1	8.7	17.9
COc1cc(COc2ccc3c4c(c(=O)oc3c2)CCCC4)cc(OC)c1OC	57.0*	1.2	-0.1	-10.4	10.2	4.8
CC(C)CC(=O)N1CCN(c2ccc(-c3ccccn3)nn2)CC1	125.4*	-2.6	-1.6	-5.0	114.1*	100.6*
COc1ccc(C2=CC(c3ccc(C)cc3)n3ncnc3N2)cc1OC (configuration not stated)	3.0	1.2	0.0	-68.1	x	x
CCN(Cc1ccccc1)C(=O)COC(=O)c1c(F)cccc1F	-5.2	0.2	-0.1	-1.2	x	x
O=[N+]([O-])c1ccc(OCCNCc2ccco2)cc1	56.2*	-2.1	0.0	-9.7	-13.8	-5.1
CC(C)N(C)CCOC(=O)/C=C/c1ccco1	59.0*	-0.5	-0.9	-2.1	62.2*	6.7	AlphaScreen DR=>6.48
O=C1NC(c2ccccc2O)C(C(=O)c2ccccc2)C(O)(C(F)(F)F)N1 (configuration not stated)	3.5	0.3	0.1	4.2	x	x
Cc1ccc(N(C(=O)C2CC2)C2C=CS(=O)(=O)C2)cc1Cl (configuration not stated)	-8.0	-1.6	-0.1	-5.9	x	x
COc1ccc(OC)c(CN2CCN(C(=O)CCC3CCCC3)CC2)c1	52.2*	1.7	-0.1	-10.2	-3.8	-6.1
Cc1cccc(CN2CCN(C(=O)c3ccc(F)cc3)CC2)c1	67.6*	-1.2	0.9	5.9	17.1	10.8
CCOc1ncccc1C(=O)OCC(=O)Nc1oc(-c2ccco2)c(-c2ccco2)c1C#N	71.4*	-0.6	-0.3	2.4	72.0*	4.7	AlphaScreen DR=>6.38
Cc1ccc(C)c(C(=O)Nc2ccccc2F)c1	83.6*	-1.2	0.1	-3.9	13.5	7.2
O=C1OC(c2cc([N+](=O)[O-])ccc2Cl)=N/C1=C\c1cccc2ccccc12	0.7	2.1	-0.1	11.7	x	x
CNC(=O)C(=O)NCCC1CCCCN1S(=O)(=O)c1ccc(C)cc1 (configuration not stated)	3.1	1.0	0.0	1.5	x	x
O=C(CSc1nc(NC2CCCCC2)c2ccccc2n1)NC1CCCCC1	58.3*	2.6	-0.1	8.0	3.3	6.0
O=C(NC(c1ccccc1)c1ccccc1)c1ccccc1Br	13.1	0.5	0.1	-0.7	x	x
